Compound activity: PubChem BioAssay, National Center for Advancing Translational Sciences (NCATS)
AMA1 RON2 block: AMA1-RON2 (P. falciparum) interaction inhibition; AlphaScreen AMA1-biotinylated RON2 peptide binding; Potency, µM (titrated, usually from 58.2 µM), inactives show at the top dose activity change, negative = inhibition, most hits filed as inhibitors; 360,000 tested, 0.2% active; AID 720542;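 further: 0% = vehicle wells and -100% = peptide control; nearly all actives have a fitted effect of over 45% in size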
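AMA1 (3D7) with his tag at 25 nM final met compounds first, then biotinylated RON2 peptide at 25 nM; detection used donor plus acceptor beads, 10 µg/mL apiece, read by AlphaScreen after 30 min at room temperature.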
Vaccinia Venus: inhibitors of vaccinia virus (Venus reporter) | AID 720580 | Vaccinia virus Venus reporter expression, fluorescence | Potency, µM (doses to about 36.5 µM), for inactives: at the top dose activity change, negative = inhibition, hits mostly inhibitors | 330,000 tested, 0.46% active; calls by dose curve; tested in A549 cells; further: nearly all actives have a fitted effect of over 30% in size
Pf growth 96h: P. falciparum growth inhibition at 96 hours; P. falciparum luciferase reporter growth, 96 h; Potency, µM (highest dose often 28.7 µM), without a hit: at the highest dose activity change, negative = inhibition, actives largely listed as inhibitors; 320,000 tested, 6.9% active
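96 h incubation, 37 C, 5% CO2, of luciferase-reporter P. falciparum-infected RBCs (2% hematocrit, 0.05% parasitemia final) with test compounds; endpoint luminescence.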
Pf growth 48h: P. falciparum growth inhibition at 48 hours (one generation) | P. falciparum luciferase growth in erythrocytes, 48 h | Potency, µM (titrated, usually from 28.7 µM), for the others: at the highest dose activity change, negative = inhibition, most hits filed as inhibitors | 310,000 tested, 5.9% active | AID 504832
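Read-out is firefly luciferase luminescence from an integrated reporter in P. falciparum, so falling signal marks reduced parasite growth. Infected erythrocytes were at 2% hematocrit and 0.1% parasitemia (final) in Albumax-supplemented RPMI 1640.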
Vaccinia mCherry: vaccinia inhibition (mCherry reporter) | Potency, µM (series often up to 36.5 µM), inactives show at the top dose activity change, negative = inhibition, usual class: inhibitors | Vaccinia virus mCherry reporter infection, fluorescence | 310,000 tested, 0.63% active; calls by dose curve; tested in A549 cells; further: nearly all actives have a fitted effect of over 35% in size
Active calls of the source: *; i = inactive; u = inconclusive; x = not tested or not shown; [ ] = remark or other dose. Most compounds without a hit are left out; they make up all but 8.7% or so of the library. Unless noted, the call rests on the fitted dose curve; in most records, active means well fitted curve in the direction sought with a large enough effect; inconclusive means small, poorly fitted or top-dose-only effect, or another doubt; inactive means no such curve, though single readings can be large; an effect the other way counts as inactive or inconclusive. Unless noted, on the % scale 0 is the no-effect control and ±100 the full control effect; potency means the concentration at half of the fitted maximal effect.

SMILES | AMA1 RON2 block | Vaccinia Venus | Pf growth 96h | Pf growth 48h | Vaccinia mCherry
NC(N)=NCc1cccc(I)c1 | 1.7% | -28.7% | 10.7µM* | u | -12.1%
CC1CCCCC1NC(=O)/C(C#N)=C/c1ccc(F)c(F)c1 (stereo unspecified) | -5.6% | -8.4% | u | 11.7µM* | -9.3%
CC(=O)Nc1nc2ccccc2n1Cc1ccccc1C | u | u | 34.0% | 7.38µM* | -21.7%
Cc1ccccc1C(=O)c1cccn1CC(=O)NCc1ccccc1 | -1.7% | -7.0% | 1.1% | 28.4% | -13.4%
CC1(C)C(=O)CC[C@@]2(C)C1=CCC1C2CC[C@]2(C)C(=O)CCC12 (stereo partly specified) | -3.8% | 4.5% | x | x | -18.3%
COc1ccc(/C=C/C(=O)NCCCc2ccccc2)cc1 | -5.6% | -21.4% | 145.1% | -16.1% | -3.3%
CSc1ccccc1C(=O)NCC1Cc2cc(F)cc(-c3cnccn3)c2O1 (stereo unspecified) | x | -7.4% | x | x | -14.6%
CN1CCN(C2=Cc3ccccc3Sc3cc(F)c(Cl)cc32)CC1 | -9.5% | u | u | 5.22µM* | u
Cc1ccc(N2C(=O)NC(=O)/C(=C\c3ccsc3)C2=O)cc1C | x | x | 7.38µM* | 5.2% | x
O=S(=O)(Nc1ccc(O)c2ccccc12)c1cccs1 | -8.5% | 1.0% | -16.8% | 0.0% | -8.9%
CCOC(=O)C(=O)NCC(c1cccnc1)N1CCN(c2ccccc2)CC1 (stereo unspecified) | x | -13.4% | x | x | -1.6%
CCN1C(=O)C(CC(=O)Nc2ccc(OC)cc2)N(Cc2cccnc2)C1=S (stereo unspecified) | 11.9µM* | -11.8% | u | 1.9% | -13.7%
COc1ccccc1N1CCN(C(=O)c2cc3c(=O)n(C)c4ccccc4c3s2)CC1 | x | -9.9% | x | x | -27.1%
C/C(CC(=O)Nc1cccc2c1CCCC2)=N\NC(=O)COc1ccccc1 | 39.2% | -21.9% | 2.08µM* | 11.7% | -14.5%
CN(C(=O)c1ccc(NC(=O)Cc2cccc(NC(=O)C3CCCN(C(=O)C4CCC4)C3)c2)cc1)C1CCCC1 (stereo unspecified) | 23.3% | -25.2% | u | 11.7µM* | i
COc1ccc(Br)cc1/C=N/NC(=O)c1ccc(OC)c(OC)c1 | -2.0% | -1.8% | -3.9% | 4.15µM* | i
CS(=O)(=O)c1cccc(C(=O)Nc2cccc(-c3nc4ccccc4[nH]3)c2)c1 | 0.5% | -16.7% | u | -15.3% | -18.0%
CC1(C)Cc2c(C#N)c(NCCN3CCOCC3)nc(-c3ccccc3)c2CO1 | 0.6% | -7.1% | -17.3% | -18.6% | i
CC1Oc2ccccc2N(Cc2ccccc2Cl)C1=O (stereo unspecified) | 38.2% | x | 11.7µM* | u | x
O=C(N/N=C/C=C\c1ccccc1[N+](=O)[O-])c1cccs1 | 82.5% | x | 2.94µM* | 17.1% | x
CC(=O)c1cccc(NC(=O)C(Sc2ncnc3ccccc23)c2ccccc2)c1 (stereo unspecified) | -17.8% | -4.7% | 4.65µM* | 11.7µM* | -23.6%
CSc1ncccc1C(=O)N1CCOc2ccc(C(C)(O)CCn3cccn3)cc2C1 (stereo unspecified) | x | -1.3% | x | x | i
CCCCn1c(=NC(=O)c2ccco2)c(C(=O)OCC)cc2c(=O)n3cccc(C)c3nc21 | -0.4% | x | 5.86µM* | 11.7µM* | x
CCCCCCC(O)C/C=C/CCCCCCCC(=O)O (stereo unspecified) | x | x | -6.6% | 1.7% | x
COc1cccc([C@@H]2CC=C(C(=O)O)[C@H](c3cccc(Cl)c3)N2S(=O)(=O)c2ccc(C)cc2)c1 | -2.8% | -7.2% | 11.7µM* | u | -11.4%
SMILES | AMA1 RON2 block | Vaccinia Venus | Pf growth 96h | Pf growth 48h | Vaccinia mCherry
O=C(Nc1ccc(Br)cc1F)c1cc(S(=O)(=O)NC2CCCC2)ccc1F | x | -24.3% | x | x | -18.0%
Cc1cc(O)c2c(c1)C(=O)C13C(=C2O)C(=O)[C@H]2[C@@H](O)[C@@H]1[C@H]1[C@H](O)[C@@H]3C(=O)C3=C(O)c4c(O)cc(C)cc4C(=O)C312 (stereo partly specified) | 74.7% | u | 3.29µM* | 4.15µM* | u
CC(C)C(NS(=O)(=O)c1cccc2cccnc12)C(=O)Nc1ccc(OC(F)(F)F)cc1 (stereo unspecified) | x | 4.3% | x | x | 1.8%
COc1cc(NC(=O)C(NS(=O)(=O)c2ccc3c(c2)CCCC(=O)N3)C(C)C)cc(OC)c1 (stereo unspecified) | x | -4.7% | x | x | -5.3%
C=C(C)COc1ccc(-c2nc(N)ncc2Oc2ccc(OC)cc2)c(O)c1 | -7.0% | -21.8% | 3.0% | u | -21.0%
COCCOC(=O)C1=C(C)NC(=O)NC1c1cn(-c2ccccc2)nc1-c1ccccc1 (stereo unspecified) | x | 3.1% | x | x | 3.8%
CC(C)(C)c1ccc(C(=O)N2CCCC2c2cccs2)cc1 (stereo unspecified) | -20.3% | -22.6% | u | 14.7µM* | -9.4%
Cc1cc(F)ccc1S(=O)(=O)Nc1ccccc1C(=O)NC1CCN(Cc2ccccc2)CC1 | -16.2% | 10µM* | 3.29µM* | 2.94µM* | u
COc1cccc(/C=N/NC(=O)c2cc(-c3ccccn3)nc3ccccc23)c1O | 67.8% | u | u | u | 1µM*
CCOC(=O)c1cc2c(=O)n3ccccc3nc2n(C(C)C)c1=NC(=O)c1c(-c2c(F)cccc2Cl)noc1C | 0.0% | -10.3% | u | 3.7µM* | -13.1%
Cc1cccc(CCN2C(N(C)C)=NC[C@@H]2CC(C)C)c1 | 30.2% | -14.3% | u | 13.1µM* | -15.8%
CCn1c(C)cc(/C=C2/NC(=O)N(Cc3ccccc3F)C2=O)c1C | -10.5% | -10.6% | 9.28µM* | 11.7µM* | -19.3%
Cc1ccc(NC(=O)CSCC(=O)Nc2ccc(S(=O)(=O)N3CCCC3)cc2)cc1 | 1.0% | -7.3% | -1.8% | u | -11.1%
CCN(C(=O)CN1CCN(c2ccc(O)cc2)CC1)c1c(N)n(Cc2ccccc2)c(=O)[nH]c1=O | 38.6% | x | 4.65µM* | u | x
Cc1ccc(C(=O)N/C(=C/c2ccc(-c3ccc([N+](=O)[O-])cc3)o2)C(=O)NCCCN(C)C)cc1 | -9.3% | 11.2µM* | x | x | u
COc1ccc(OC)c(-c2cc(Cl)c3c(c2)CC(CNC(=O)[C@@H]2CCCN2C(C)=O)O3)c1 (stereo partly specified) | x | 7.1% | x | x | -4.3%
CCOc1ccc(Nc2c(S(=O)(=O)c3ccc(C)cc3)cnc3cc(OC)c(OC)cc23)cc1 | x | -24.5% | x | x | -3.8%
Cc1cccc(NCc2nnc3n2CCCCC3)c1C | x | 1.3% | x | x | 4.5%
COc1cccc(-n2nc(-c3ccnn3-c3ccc(F)cc3)c(=O)n(C)c2=O)c1 | -1.3% | -12.1% | 11.7µM* | x | x
Fc1cnc(N2CCOCC2)nc1N1CCOCC1 | 7.8% | -12.6% | -8.7% | 5.7% | i
Cc1cccc(CN2CCC(CNC(=O)c3c(C)oc4ncnc(N5CCCCC5)c34)CC2)c1 | x | -6.8% | x | x | -12.1%
C[C@@H]1C[C@@H]([C@H](O)CC2CC(=O)NC(=O)C2)C(=O)[C@@H](C)C1 | 6.6% | 0.282µM* | 0.104µM* | 0.104µM* | 0.316µM*
Cc1nn2c(=O)cc(COC(=O)C(c3ccccc3)c3ccccc3)nc2s1 | x | -3.2% | x | x | -1.3%
